This is a sample that favours compounds with a hit; in the whole collection about 19% have one here.
TDP1 cell CPT: DT40-hTDP1 cell growth loss with CPT. chicken DT40 Tdp1-/-;hTDP1 cells + 20 nM CPT, ATP luminescence, 48 h. Potency, µM (doses to about 46.2 µM), for inactives: at the top dose activity change, negative = growth inhibition, hits mostly inhibitors. 420,000 compounds, 12% hits; note: nearly all actives have a fitted effect of over 55% in size
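Chicken DT40 Tdp1-/- cells complemented with human TDP1, 400 cells/well, exposed to compounds plus 20 nM camptothecin for at least 48 h at 37 C; viability read as ATP content by CellTiter-Glo luminescence.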
VP16 counter: inhibits Gal4-VP16 luciferase reporter, ROR gamma counter-screen; Drosophila S2 Gal4-VP16 UAS-luciferase, luminescence, 20 h; Potency, µM (top dose mostly 53.6 µM), without a hit: at the top dose activity, negative = inhibition, actives largely listed as inhibitors; 310,000 compounds, 3.5% hits;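 note: Gal4-VP16 expression switched on by copper sulfate through the metallothionein promoter; nearly all actives have a fitted effect of over 50% in size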
TDP1 cell noCPT: qHTS for Inhibitors of human tyrosyl-DNA phosphodiesterase 1 (TDP1): qHTS in cells in absence of CPT | DT40 Tdp1-/- hTDP1 cells, no CPT, ATP luminescence, 48 h | Potency, µM (doses to about 46.2 µM), without a hit: at the top dose activity change, negative = growth inhibition, actives largely listed as inhibitors | 420,000 compounds, 15% hits; note: nearly all actives have a fitted effect of over 55% in size
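Chicken DT40 Tdp1-/- cells complemented with human TDP1, screened without camptothecin (DMSO vehicle only), 400 cells/well. Compounds pin-transferred, cells incubated at 37 °C for at least 48 hr. Growth read as ATP-dependent luminescence (CellTiter-Glo, 30 min at RT).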
RORg inh: blocks mouse ROR gamma transcriptional activity. Drosophila S2 Gal4-RORgamma UAS-luciferase reporter, 20 h. 310,000 compounds, 5.4% hits. Potency, µM (titrated, usually from 53.6 µM), without a hit: at the top dose activity change, negative = inhibition, most hits filed as inhibitors. P51450; note: nearly all actives have a fitted effect of over 60% in size
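Drosophila S2 cells stably expressing Gal4-DBD/mouse RORγ fusion under metallothionein promoter plus UAS-luciferase; compound 1 h, then 700 uM CuSO4 induction for 20 h at ambient temperature; inhibition read as reduced luminescence.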
TDP1 block: inhibitors of human tyrosyl-DNA phosphodiesterase TDP1 | Potency, µM (highest dose often 130 µM), for the others: at the highest dose activity change, negative = inhibition, actives largely listed as inhibitors | 350,000 compounds, 0.28% hits | recombinant TDP1, AlphaScreen DNA substrate cleavage | AID 485290; note: nearly all actives have a fitted effect of over 40% in size
Target sequence (Q9NUW8 whole entry, looked up): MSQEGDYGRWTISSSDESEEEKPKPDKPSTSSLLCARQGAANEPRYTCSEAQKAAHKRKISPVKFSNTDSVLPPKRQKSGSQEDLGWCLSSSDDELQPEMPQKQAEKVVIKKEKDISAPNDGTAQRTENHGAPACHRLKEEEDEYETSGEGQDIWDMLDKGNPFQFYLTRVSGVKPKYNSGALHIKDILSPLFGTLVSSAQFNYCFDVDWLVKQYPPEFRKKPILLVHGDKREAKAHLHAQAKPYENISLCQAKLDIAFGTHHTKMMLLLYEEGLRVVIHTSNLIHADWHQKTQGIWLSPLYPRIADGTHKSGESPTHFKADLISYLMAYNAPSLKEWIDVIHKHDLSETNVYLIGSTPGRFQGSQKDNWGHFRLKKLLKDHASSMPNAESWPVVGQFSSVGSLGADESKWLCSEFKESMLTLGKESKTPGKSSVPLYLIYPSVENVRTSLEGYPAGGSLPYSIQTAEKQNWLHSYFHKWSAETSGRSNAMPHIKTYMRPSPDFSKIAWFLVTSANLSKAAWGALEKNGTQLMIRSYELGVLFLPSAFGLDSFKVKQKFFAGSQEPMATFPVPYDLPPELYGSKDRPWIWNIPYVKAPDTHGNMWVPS
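Signal: AlphaScreen proximity between streptavidin donor and anti-FITC acceptor beads on intact substrate. Reaction: Tdp1 1 nM, substrate 15 nM final, 5 min RT after 15 min compound preincubation.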
* marks the source's active call; other numbers are inactive results; [ ] = remark or other dose. Calls come from the whole dose curve; as a rule, active = well fitted curve in the direction sought with a large enough effect; inconclusive = small, poorly fitted or top-dose-only effect, or another doubt; inactive = no such curve, though single readings can be large; an effect the other way counts as inactive or inconclusive. % is set by controls: 0 for no effect and ±100 for the full control effect; potency is the fitted concentration of half-maximal effect.

Results for O=C(CSc1nc2ccccc2s1)NCCCN1CCOCC1 ?
TDP1 cell CPT: 4.4%; VP16 counter: -1.7%; TDP1 cell noCPT: 8.6%; RORg inh: 20.1%; TDP1 block: 1.0%

Results for COCCNc1nnc(SCC(=O)Nc2sc3c(c2C(=O)c2ccccc2)CCCC3)s1 ?
TDP1 cell CPT: 20.6µM*; VP16 counter: inconclusive; TDP1 cell noCPT: inconclusive; RORg inh: 15.8µM*; TDP1 block: 0.0%

Results for Cc1cccc(C(=O)Nc2ccc(N3CCC(CCN4CCOCC4)CC3)c(C(=O)O)c2)c1 ?
TDP1 cell CPT: 0.5%; TDP1 cell noCPT: -13.1%; TDP1 block: 25.1µM*

How did CCOC(=O)C1=CC[C@@H](c2ccccc2C(F)(F)F)N(S(=O)(=O)c2ccc(C)cc2)[C@H]1c1ccc(C#N)cc1 do in these assays?
TDP1 cell CPT: 14.6µM*; TDP1 cell noCPT: 13µM*

What do the screens show for `N#CC1=C(N)Oc2cc3ccccc3cc2C1c1cccnc1` (centres undefined)?
TDP1 cell CPT: 8.2µM*; VP16 counter: -3.0%; TDP1 cell noCPT: 7.31µM*; RORg inh: -6.4%; TDP1 block: -7.7%

Results for COC(=O)c1ccccc1NC(=O)c1ccccc1OC ?
TDP1 cell CPT: -8.0%; VP16 counter: -7.0%; TDP1 cell noCPT: -25.1%; RORg inh: -11.5%; TDP1 block: 0.0%

How did CNc1c(Br)cc(/C=C2\C=Cc3ccccc32)cc1Br do in these assays?
TDP1 cell CPT: -8.6%; TDP1 cell noCPT: inconclusive

How did COc1ccc(-c2cn3c(n2)sc2cc(C(=O)NCCc4ccc(OC)cc4OC)ccc23)cc1 do in these assays?
TDP1 cell CPT: 7.31µM*; TDP1 cell noCPT: 9.2µM*; TDP1 block: -2.6%

Results for Cc1ccc(OCC(=O)N2CCc3ccccc3C2)c(C)c1 ?
TDP1 cell CPT: -11.9%; VP16 counter: -6.9%; TDP1 cell noCPT: inconclusive; RORg inh: 40.6%; TDP1 block: -3.3%

How did C[C@H](NC(=O)C1CCN(S(=O)(=O)c2ccccc2)CC1)C(=O)NC1CC1 do in these assays?
TDP1 cell CPT: -10.4%; TDP1 cell noCPT: -3.4%

Results for COc1ccc(NC(=O)N2CCCCC2c2cccnc2)cc1 (centres undefined) ?
TDP1 cell CPT: 3.6%; VP16 counter: 11.9%; TDP1 cell noCPT: -7.6%; RORg inh: 29.8%; TDP1 block: 3.0%

How did CCCCC(=O)Nc1ccc(N2CCN(C(=O)CC)CC2)cc1 do in these assays?
TDP1 cell CPT: -5.2%; VP16 counter: -2.8%; TDP1 cell noCPT: -5.8%; RORg inh: 12.7%; TDP1 block: 4.4%

Results for CC(C)(C)OC(=O)C[C@H]1C/C=C\C[C@H](CC(=O)N[C@@H](CO)Cc2ccccc2)C(=O)N[C@H](C(C)(C)C)COC1=O ?
TDP1 cell CPT: inconclusive; TDP1 cell noCPT: inconclusive; TDP1 block: -0.3%

How did O=C(COC(=O)Cc1cccs1)Nc1cccc(S(=O)(=O)N2CCOCC2)c1 do in these assays?
TDP1 cell CPT: 13.6%; TDP1 cell noCPT: -4.6%; TDP1 block: -14.0%

Results for C=C(C)CCC1(C)NC(=O)N(c2ccccc2)N1 (centres undefined) ?
TDP1 cell CPT: -1.5%; VP16 counter: -0.1%; TDP1 cell noCPT: -18.1%; RORg inh: 1.7%; TDP1 block: -5.9%

How did O=C(O)CCN1C(=O)/C(=C/c2cn(-c3ccccc3)nc2-c2cccs2)SC1=S do in these assays?
TDP1 cell CPT: 4.61µM*; VP16 counter: 0.3%; TDP1 cell noCPT: inconclusive; RORg inh: -9.3%; TDP1 block: -2.8%

Results for CN(Cc1ccccc1)C(=O)c1nc2ccccn2c1CNCCn1cccn1 ?
TDP1 cell CPT: -2.7%; VP16 counter: inconclusive; TDP1 cell noCPT: -15.4%; RORg inh: -21.8%; TDP1 block: 2.7%

How did Nc1ccc(-n2cc(-c3ccccc3)[nH]c2=S)cc1 do in these assays?
TDP1 cell CPT: 1.8%; VP16 counter: inconclusive; TDP1 cell noCPT: 0.7%; RORg inh: 8.91µM*

How did O=C(Nc1ccc(F)cc1)C1CCCCC1 do in these assays?
TDP1 cell CPT: -7.4%; VP16 counter: -10.6%; TDP1 cell noCPT: -10.8%; RORg inh: 10.4%; TDP1 block: 1.9%

What do the screens show for `COc1ccc(C(=O)NC(=S)Nc2ccc(N3CCOCC3)cc2)cc1Cl`?
TDP1 cell CPT: inconclusive; VP16 counter: 7.94µM*; TDP1 cell noCPT: 20.6µM*; RORg inh: 4.47µM*; TDP1 block: 9.5%

Results for CCOC(=O)c1ccc(NC(=O)c2nc[nH]c2C(=O)N[C@@H](CC(C)C)C(=O)OCc2ccccc2)cc1 ?
TDP1 cell CPT: inconclusive; VP16 counter: inconclusive; TDP1 cell noCPT: inconclusive; RORg inh: 1.12µM*; TDP1 block: 0.0%

What do the screens show for `CCc1cccc2cc3c(N)c(C(=O)Nc4ccc(S(=O)(=O)N5CCCC5)cc4)sc3nc12`?
TDP1 cell CPT: inconclusive; VP16 counter: -2.5%; TDP1 cell noCPT: 8.2µM*; RORg inh: 20.4%; TDP1 block: -2.3%

Results for O=C(Nc1ccc(Oc2ccccc2)cc1)C1CCN(c2c3c(nc4ncnn24)CCC3)CC1 ?
TDP1 cell CPT: 14.6µM*; VP16 counter: inconclusive; TDP1 cell noCPT: 18.4µM*; RORg inh: inconclusive; TDP1 block: 3.9%

What do the screens show for `CC(C)C[C@@H](CC(=O)N[C@@H](CCC(=O)O)CC(=O)O)NC(=O)[C@@H]1CNCC[C@H]1NC(=O)C[C@H](CCCN)NC(=O)C[C@H](Cc1c[nH]c2ccccc12)NC(=O)[C@@H]1CCCC[C@H]1N`?
VP16 counter: 6.1%; RORg inh: 2.7%; TDP1 block: 4.4%

What do the screens show for `O=C(Nc1nnc(-c2ccccc2)o1)c1cc(Cl)sc1Cl`?
TDP1 cell CPT: 7.31µM*; VP16 counter: 1.26µM*; TDP1 cell noCPT: 9.2µM*; RORg inh: 2.24µM*; TDP1 block: 5.6%

How did CCOC(=O)C1(CCCc2ccccc2)CCN(C(=O)c2cnc(C)cn2)CC1 do in these assays?
TDP1 cell CPT: 25.9µM*; VP16 counter: 7.5%; TDP1 cell noCPT: 20.6µM*; RORg inh: inconclusive; TDP1 block: 6.0%

Results for CC[C@@]1(C(=O)OC)N[C@H](CN(C)C(=O)Nc2ccc(OC)cc2)[C@@H]2C(=O)N(C)C(=O)[C@@H]21 ?
TDP1 cell CPT: 8.6%; TDP1 cell noCPT: -5.4%; TDP1 block: 0.9%

Results for NC(Cc1ccc(F)cc1)c1csc(NC(=O)NC(c2ccccc2)c2ccccc2)n1 (centres undefined) ?
TDP1 cell CPT: 14.6µM*; TDP1 cell noCPT: 13µM*

How did CSc1nnc(SC)nn1 do in these assays?
VP16 counter: 3.2%; RORg inh: -12.5%; TDP1 block: 8.7%
